Assay outcomes (PubChem BioAssay)
TTR transcr act – TTR transcription activators in neuroblastoma reporter cells, primary screen, cell-based, luminescence, SH-SY5Y, TTR promoter Gaussia luciferase; 100% = recombinant luciferase protein wells; activation, % at 16.7 µM; 1.3% of 92,000 active; AID 1117267, 2014;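 active means activation above the mean of all tested compounds plus 3 SD, cut at about 9.5% in these data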;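 further: cells exposed to compounds for one day before reading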
HuH7 TTR inh – TTR promoter reporter inhibitors in hepatoma cells, counter-screen for TTR transcription activator project, cell-based, luminescence, HuH7 hepatoma. shares compounds with TTR transcr act. HuH7 TTR promoter-Gaussia luciferase reporter. inhibition, % at 16.7 µM. 4% of 1,100 active;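 active means average inhibition above the solvent-only control wells' mean plus 3 SD, cut at about 15% in these data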;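 further: inhibitors lower well luminescence so higher value means more inhibition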
TTR act confirm – TTR transcription activators, retest, confirmation, cell-based, luminescence, SH-SY5Y, triplicate | SHSY5Y TTR promoter Gaussia luciferase; 100% = purified Lucia enzyme wells, no cells | activation, % at 16.7 µM | shares compounds with TTR transcr act | AID 1117280, 2014 | 1,100 tested, under 10 active;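 active means mean activation above a set limit taken from the earlier primary screen, cut at about 11% in these data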
A number is an active result; 0 = inactive. This excerpt belongs to a sample that is enriched for hits.

SMILES	TTR transcr act	others
Cc1csc(NC(=O)CSc2nnc(Cc3cccn3C)n2-c2ccc(F)cc2)n1	0
O=C(Nc1ccccc1)OCCN1CCCC12CCC(c1ccccc1)CC2 (centres undefined)	0
CC(=O)c1cccc(N(CC(=O)Nc2ccccc2F)S(C)(=O)=O)c1	0
O=C(NCc1ccccn1)c1ccc(Cl)cc1Cl	0
CCOC(=O)[C@]12CCCC=C1N(Cc1ccc(OC)cc1)C(=O)[C@@H]2CC(=O)NCCC(C)C	0
O=C(O)CNS(=O)(=O)c1cccc(Cl)c1	15	HuH7 TTR inh=0;TTR act confirm=0
O=C(CCl)NNC(=O)c1c(O)c2ccccc2[nH]c1=O	0
C[C@H]1[C@@H](NCc2ccccc2)CC[C@@]23CCCN2C(=O)CCC[C@@H]13	0
COc1cc(NC(=S)N(C)CCC#N)c(OC)cc1Cl	11	HuH7 TTR inh=0;TTR act confirm=0
CC(C)C[C@H](NC(C)(C)C(=O)NC1CCCCC1)C(=O)NCCc1c[nH]c2ccccc12	0
Cc1ccc(S(=O)(=O)n2c(N)nc3cc(C)c(C)cc32)cc1	0
CC(C)CNC(=O)OCc1cn(Cc2cccc(Cl)c2)nn1	0
CCn1c(SCC(=O)Nc2nc(-c3ccccc3)cs2)nnc1-c1ccccc1O	0
COC(=O)[C@]12CCCCC=C1N(Cc1ccc(OC)cc1)C(=O)[C@@H]2CC(=O)N1CCC(c2ccccc2)CC1	0
O=C(O)CCNS(=O)(=O)c1ccccc1	0
CCCCCCCCN1C(=O)[C@@H](CC(=O)NCc2ccccc2)C[C@@]2(C(=O)OC)C1=C[C@H](C(C)C)O[C@@H]2C1CC1	0
Cc1cccc(C)c1NC(=O)CN(C)C(=O)c1cccc(S(=O)(=O)N2CCN(C)CC2)c1	15	HuH7 TTR inh=0;TTR act confirm=0
C=CCN(C(=O)[C@@H](C)[C@@H](O)c1ccc(C(C)=O)cc1)c1ccccc1	0
CC(C)(CO)NC12CC3CC(CC(C3)C1)C2	0
C[C@H](CO)N1C[C@H](C)[C@H](CN(C)C(=O)CC2CC2)Oc2cc(Br)ccc2S1(=O)=O	0
O=C(CCS(=O)(=O)c1ccc(Cl)cc1)N1CCN(c2ccc(F)cc2)CC1	0
COc1ccc(Cn2cc(COC(=O)N3CCOCC3)nn2)cc1	0
O=C(CCc1ccccc1-c1ccccc1CCNC(=O)c1cccc(F)c1)NCc1ccccc1	0
CN(C)c1cccc(-c2cnc(N3CCC(C(N)=O)CC3)nc2)c1	0
CN1C(=O)C(c2cn(C)c3ccccc23)(c2cn(C)c3ccccc23)c2ccccc21	0
SMILES	TTR transcr act	others
COC(=O)[C@]12C[C@H](CC(=O)NCCc3ccccc3OC)C(=O)N(Cc3ccc(Cl)cc3Cl)C1=C[C@H](C(C)C)O[C@@H]2C1CC1	0
CO[C@H]([C@H](C)/C=C/N(C)C=O)[C@@H](C)C(=O)CC[C@H](C)[C@H](O)[C@H](C)[C@H]1OC(=O)/C=C/C(C)=C/C[C@H](O)C[C@@H]2C=CC[C@@H](C[C@H](OC)[C@@]3(CO3)[C@@H](OC)C[C@@H](OC)[C@@H]1C)O2	0
CC(Oc1cccc2cccnc12)C(=O)N/N=C/c1ccccc1 (centres undefined)	0
Cc1ccc(-c2cn(CCN)c(-c3ccncc3)n2)cc1	0
CC(C)COc1ccc(-c2csc(N3CCC(C(N)=O)CC3)n2)cc1	0
COc1ccc(C2NC(=O)c3ccccc3N2)cc1COc1ccc(NC(C)=O)cc1 (centres undefined)	0
CCOC(=O)N1CCN(C(=O)C[C@H]2C[C@@]3(C(=O)OC)C(=C[C@H](C4CCCC4)O[C@@H]3C)N(Cc3ccco3)C2=O)CC1	0
CCOC(=O)Cc1csc(NC(=O)COc2ccc3c(c2)CCC3)n1	14	HuH7 TTR inh=0;TTR act confirm=0
O=C(NCCCc1ccccc1)O[C@@H]1CC[C@@]23CCCN2C(=O)CCC[C@H]3C1	0
CC1(C)CC(=O)C=C(c2ccc(OC(F)(F)F)cc2)C1	12	HuH7 TTR inh=0;TTR act confirm=0
Cc1ccccc1OCCn1c(S(=O)(=O)O)nc2c(N)ncnc21	9.9	HuH7 TTR inh=0;TTR act confirm=0
Cc1ccc(C(=O)N2CCCC(CCC(=O)N3CCN(c4ccccn4)CC3)C2)s1 (centres undefined)	0
Cc1cc(N2CCN(C)CC2)nc2ccc(NC(=S)N3CCCCCC3)cc12	9.7	HuH7 TTR inh=0;TTR act confirm=0
Cc1cccc(OCC(=O)NNC(=O)CCc2ccccc2)c1	0
Cc1ccccc1-c1cc(C(=O)NCc2ccco2)n(CC2CC(c3cccnc3)=NO2)n1 (centres undefined)	0
COc1cccc(NC(=O)Nc2c(-c3ccc(F)cc3)nc3ncccn23)c1	0
O=C(NCCCNC(=O)c1cccs1)c1cccs1	0
CN(C(=O)[C@@H](C1CC1)[C@@H](O)c1ccc(Cl)cc1)c1ccccc1	0
COc1ccc(C(=O)c2[nH]c(N)c(C(=O)c3ccccc3)c2-c2ccc(OC)c(OC)c2)cc1	0
O=C(NCCc1ccccc1)c1cc(S(=O)(=O)N2CCCCC2)c[nH]1	15	HuH7 TTR inh=0;TTR act confirm=0
CC1(C)CC(=O)C=C(c2ccc(I)cc2)C1	0
CC1CN(c2ccnc3cc(Cl)ccc23)CCN1C(=O)c1ccc(Cl)cc1 (centres undefined)	0
Cn1cnnc1SCc1ccc(C(=O)NN)cc1	0
COC(=O)[C@]12CCCCC=C1N(Cc1ccc(OC)cc1)C(=O)[C@@H]2CC(=O)NCc1cccc(C(F)(F)F)c1	0
O=C(NCCc1ccccc1)c1c(O)c2ccccc2[nH]c1=O	0
SMILES	TTR transcr act	others
Cc1ccc(C#N)c(SCc2cccc(Br)c2)n1	13	HuH7 TTR inh=0;TTR act confirm=0
O=C(NCCOc1ccc(Cl)cc1)c1ccco1	0
CC(C)(N[C@@H](Cc1ccccc1)C(=O)NCCc1c[nH]c2ccccc12)C(=O)NC1CCCCC1	0
N#Cc1ccc(Oc2ccc(/C=N/O)cn2)cc1	80.8	HuH7 TTR inh=0;TTR act confirm=0
COC(=O)[C@]12C[C@H](CC(=O)N3CCCCC3)C(=O)N(Cc3ccc(Cl)cc3Cl)C1=C[C@H](C(C)C)O[C@@H]2C1CC1	0
O=C(Cc1ccc(Br)cc1)Nc1ccc(Cl)cc1	0
COC(=O)c1cc(OC)nc(OC)c1	16.3	HuH7 TTR inh=0;TTR act confirm=0
Cc1ccc(S(=O)(=O)n2c3ccc(Cl)cc3c3nc(C)sc32)cc1	18	HuH7 TTR inh=0;TTR act confirm=0
CCC[C@H]1[C@@H](NCc2ccccc2)CC[C@@]23CCCN2C(=O)CCC[C@@H]13	0
Cc1ccc(CN2CCCCC(NC(=O)Nc3ccccc3F)C2=O)cc1 (centres undefined)	0
O=C(C1CC1)n1ccc2ccc(-c3ccc4ccn(Cc5ccccc5)c4c3)cc21	0
Cc1ccc(CCNC(=O)c2cc(S(=O)(=O)N3CCCCC3)c[nH]2)cc1	0
COC(=O)[C@]12C[C@H](CC(=O)N3CCOCC3)C(=O)N(Cc3ccc(Cl)cc3Cl)C1=C[C@H](C(C)(C)C)O[C@@H]2C	0
CCc1nnc(NC(=O)CSc2nnc(-c3ccccc3O)n2CC)s1	22	HuH7 TTR inh=0;TTR act confirm=0
COc1cccc(CNc2nc3cc(-c4cccc(C(=O)NCCO)c4)sc3c(=O)n2C)c1	0
